# GPR151 ag: activators of human GPR151, primary screen, cell-based, PathHunter beta-arrestin, luminescence | 650,000 tested, 1% active | PathHunter beta-arrestin GPR151 cells | G-protein coupled receptor 151 (Homo sapiens), Q8TDV0 | activation, % at 11.2 µM; in the data active means activation above about 4.9%;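 further: 0% = median of compound wells and 100% = cells with positive control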
# FBW7 act: FBW7 E3 ligase activators, primary screen, biochemical, AlphaScreen, human; AID 1259310, 2017; AlphaScreen FBW7–phospho-cyclin E peptide binding, activator screen; 650,000 tested, 0.13% active; F-box/WD repeat-containing protein 7 (Homo sapiens), Q969H0; normalized activity (activation), % at 26.1 µM; in the data active means normalized activity above about 1.9%;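 further: purified mutant Fbw7 with reduced substrate affinity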
# TEAD-YAP inh: TEAD-YAP interaction inhibition, primary screen, TEAD-YAP interaction inhibitor project, luminescence, HEK-TIYL cells; TEAD-Gal4/YAP UAS-luciferase luminescence; inhibition, % at 9.12 µM; 640,000 tested, 1.4% active; in the data active means inhibition above about 32%;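 further: 0% = median of test compound wells and 100% = reference inhibitor wells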
# MITF inh: MITF inhibitors, primary screen, biochemical, AlphaScreen, human. AID 1259374, 2018. Microphthalmia-associated transcription factor (Homo sapiens), O75030. AlphaScreen MITF homodimerization, bead proximity signal. inhibition, % at 2.6 µM. 650,000 tested, 0.91% active; in the data active means inhibition above about 50%;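 further: 0% = vehicle wells with protein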
# Target sequence (O75030 whole entry, looked up): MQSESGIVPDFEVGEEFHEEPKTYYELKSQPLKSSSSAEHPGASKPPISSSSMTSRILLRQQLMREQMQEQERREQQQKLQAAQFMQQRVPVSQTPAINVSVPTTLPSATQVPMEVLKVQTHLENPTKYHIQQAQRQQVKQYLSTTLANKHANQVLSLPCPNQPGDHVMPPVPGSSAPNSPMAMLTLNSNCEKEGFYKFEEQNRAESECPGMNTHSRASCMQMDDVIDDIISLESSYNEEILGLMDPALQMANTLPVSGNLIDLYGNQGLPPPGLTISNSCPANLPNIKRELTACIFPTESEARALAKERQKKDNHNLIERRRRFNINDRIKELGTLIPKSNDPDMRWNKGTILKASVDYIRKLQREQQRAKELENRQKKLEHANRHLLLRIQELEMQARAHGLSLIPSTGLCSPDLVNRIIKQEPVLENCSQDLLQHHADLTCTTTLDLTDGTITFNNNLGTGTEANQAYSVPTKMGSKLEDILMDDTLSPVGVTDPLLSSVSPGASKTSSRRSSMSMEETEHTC
# GPR151 confirm: GPR151 activators, triplicate retest, confirmation, cell-based, PathHunter beta-arrestin, luminescence; 6,700 tested, under 10 active; activation, % at 11.2 µM; shares compounds with GPR151 ag; GPR151 PathHunter beta-arrestin cells, 90 min; % of EA-reagent control over plate median;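 active means mean percent activation across replicates above the confirmation screen cutoff of 4.91%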
# GPR119 counter: GPR119 activators in beta-arrestin cells, counter-screen for GPR151 activator project, cell-based, PathHunter beta-arrestin, luminescence, triplicate; 6,700 tested, 0.3% active; shares compounds with GPR151 ag; 90 min; 0 = compound-well median, 100 = enzyme-acceptor control; AID 1508611, 2020; activation, % at 11.2 µM;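 active means mean percent activation in the counterscreen above 29.09%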;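 further: counterscreen on off-target GPR119 to flag nonselective hits from the GPR151 activator screen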
# Active calls of the source: *; . = no result shown; ! = not confirmed by another sample. An excerpt weighted towards active compounds, which were near 3.5% of everything screened.
SMILES,GPR151 ag,FBW7 act,TEAD-YAP inh,MITF inh,GPR151 confirm,GPR119 counter
COc1cc2nc(Nc3ccccc3)nc(Nc3ccc(N4CCOCC4)cc3)c2cc1OC,8.2*,-0.2,-0.2,20.7,0.5,3.6
CCOc1cccc(NC(=O)/C(C#N)=C/c2ccccc2)c1,0.9,-0.1,-13.3,0.0,.,.
COc1ccccc1OC(C)C(=O)Nc1c(C)n(C)n(-c2ccccc2)c1=O (configuration not stated),6.7*,0.4,12.7,8.9,0.4,0.4
CCOCCOC(=O)C1=C(C)NC2=C(C(=O)CCC2)C1c1ccc(F)c(F)c1 (configuration not stated),11.7*!,-0.1,7.0,6.3,0.8,17.1
COC(=O)c1sc2ccccc2c1NC(=O)c1ccc(Oc2ccccc2)cc1,10.3*,0.1,3.0,-13.1,-0.3,0.0
Cc1ccc(NC(=O)Nc2nnc(N3CCCCC3)s2)c(C)c1,7.4*,-0.2,0.9,4.0,0.3,-2.8
O=C1CCCC2=C1C(c1ccc(F)cc1)Nc1ccc(C(=O)c3ccccc3)cc1N2 (configuration not stated),-1.6,0.1,21.8,12.3,.,.
Cc1cccnc1C(NC(=O)C1CCN(C(=O)NCc2ccccc2)CC1)c1ccccc1 (configuration not stated),0.2,0.0,-4.2,-2.4,.,.
COc1ccc(C(N)=O)cc1NC(=O)CC(O)(C(F)(F)F)C(F)(F)F,7.3*,0.0,-9.9,48.4,0.0,-10.6
COCCCN1C(=O)c2ccccc2CC1(C)C(=O)NC1CCCCCCC1 (configuration not stated),1.5,0.2,2.3,1.8,.,.
Cc1ccc(-c2cc(C(F)(F)F)n3nc(C(=O)Nc4cccc(Cl)c4)cc3n2)cc1,-0.4,-0.2,8.2,40.9,.,.
Cc1cccn2cc(-c3ccc(NC(=O)COc4ccccc4)cc3)nc12,-1.5,-0.1,-4.0,-15.8,.,.
CC(C)(C)c1ccccc1NC(=O)CCl,-1.4,0.1,4.9,5.4,.,.
Cc1cccc(C(=O)O/N=C(\N)c2ccc([N+](=O)[O-])cc2)c1,5.6*,-0.2,-6.5,1.8,0.1,3.9
CC(Oc1ccc(Br)cc1)C(=O)O/N=C(\N)c1cccc([N+](=O)[O-])c1 (configuration not stated),5.7*,-0.1,-6.0,12.9,-0.9,7.5
CCSc1ccccc1NC(=O)c1sc2nc(-c3ccncc3)ccc2c1N,-1.2,0.1,0.7,4.0,.,.
CCCOC(=O)C1=C(C)NC2=C(C(=O)CC(c3cccs3)C2)C1c1cccc([N+](=O)[O-])c1 (configuration not stated),0.1,0.8,18.9,20.0,.,.
N#Cc1ccccc1OCC(=O)N=Nc1c(O)[nH]c2ccccc12,6.0*,-0.2,-14.4,5.0,-0.7,-2.8
O=S(=O)(CCOc1ccccc1)N1CCN(c2ccccc2F)CC1,-1.1,0.1,0.1,2.9,.,.
O=C(Cn1cc(/C=C2\SC(=S)NC2=O)c2ccccc21)NCc1cccs1,6.8*,0.3,5.6,7.3,0.8,-3.3
CC(=O)c1ccc(NC(=O)Cn2cnc3c(cnn3-c3ccc(C)c(C)c3)c2=O)cc1,-0.1,0.0,11.6,-10.8,.,.
O=C(NCC1CCN(S(=O)(=O)c2ccccc2)CC1)C(=O)Nc1ccccc1,-1.2,0.6,-1.4,10.5,.,.
Cc1ccc(OCC(=O)Nc2cccc3nsnc23)cc1C,0.4,-0.2,8.5,-1.6,.,.
N#C/C(=C1\NC(c2ccc(Cl)cc2)=CS1)N1CCc2ccccc2C1,0.3,-0.1,11.7,4.3,.,.
Cc1ccc2c(c1)cc(CN(Cc1cccs1)C(=O)c1cccs1)c1nnnn12,1.3,0.0,3.3,0.4,.,.
COCCNCCOc1ccc(C)cc1C,8.1*,-0.1,-4.5,35.2,1.7,17.4

# From PubChem BioAssay
